A number with no mark means an inactive call. Results filed as inconclusive are left out. Entries that show only a call come without a potency. Calls of active or inactive are those of the source. Unless noted, calls follow the shape of the dose curve; as a rule, active = well fitted curve in the direction sought with a large enough effect in the repeat runs; inconclusive = weak or mixed curves; inactive = flat fitted curve, though single readings scatter.
How the values were obtained:
[1] = qHTS assay to test for compound auto fluorescence at 535 nm (green) in HEK293 cells (AID 720680)
[2] = qHTS assay to test for compound auto fluorescence at 460 nm (blue) in HEK293 cell free culture (AID 720681)
In short: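 Blue fluorescence (Ex 405/Em 460 nm, triamterene-equivalent) was read immediately after pin transfer of compound or DMSO into medium (DMEM, 10% FBS) without cells.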

[3] = qHTS assay to test for compound auto fluorescence at 535 nm (green) in HEK293 cell free culture (AID 720682)
In short: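 Using fluorescein as calibrant, autofluorescence was quantified at 485/535 nm in cell-free DMEM containing 10% FBS after pintool addition of compound or vehicle.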

[4] = qHTS assay to test for compound auto fluorescence at 590 nm (red) in HEK293 cell free culture (AID 720683)
In short: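 Red-channel autofluorescence of compounds in culture medium (DMEM, 10% FBS), no cells, measured at 540/590 nm. Rose Bengal sodium is the reference fluorophore for equivalence.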

[5] = qHTS assay to test for compound auto fluorescence at 590 nm (red) in HepG2 cell free culture (AID 720684)
In short: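 Cell-free; medium MEM + 10% FBS; compound or DMSO added by pintool; read Ex 540/Em 590 nm; Rose Bengal sodium as red reference fluorophore.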

[6] = qHTS assay to test for compound auto fluorescence at 460 nm (blue) in HepG2 cell free culture (AID 720685)
In short: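 Cell-free plates of MEM plus 10% FBS received 23 nL compound or DMSO vehicle; blue-channel (405/460 nm) intensity scored against triamterene as reference fluorophore.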

[7] = qHTS assay to test for compound auto fluorescence at 535 nm (green) in HepG2 cell free culture (AID 720686)
[8] = qHTS assay to test for compound auto fluorescence at 460 nm (blue) in HepG2 cells (AID 720687)
In short: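 Blue-channel autofluorescence (Ex/Em 405/460 nm, triamterene-equivalent) was measured after 1 hr compound exposure at 37 C, 5% CO2. Cells were HepG2, plated overnight at 37 C in MEM plus 10% FBS.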

[9] = target: Glucocorticoid receptor (Homo sapiens) (UniProt P04150); assay: qHTS assay to identify small molecule agonists of the glucocorticoid receptor (GR) signaling pathway (AID 720691; active = well fitted activation curve with a large enough effect in the signal ratio in the repeat runs, not every such curve was filed as active; the % refers to the signal ratio)
Chain of Glucocorticoid receptor (Homo sapiens) (P04150 whole entry, looked up): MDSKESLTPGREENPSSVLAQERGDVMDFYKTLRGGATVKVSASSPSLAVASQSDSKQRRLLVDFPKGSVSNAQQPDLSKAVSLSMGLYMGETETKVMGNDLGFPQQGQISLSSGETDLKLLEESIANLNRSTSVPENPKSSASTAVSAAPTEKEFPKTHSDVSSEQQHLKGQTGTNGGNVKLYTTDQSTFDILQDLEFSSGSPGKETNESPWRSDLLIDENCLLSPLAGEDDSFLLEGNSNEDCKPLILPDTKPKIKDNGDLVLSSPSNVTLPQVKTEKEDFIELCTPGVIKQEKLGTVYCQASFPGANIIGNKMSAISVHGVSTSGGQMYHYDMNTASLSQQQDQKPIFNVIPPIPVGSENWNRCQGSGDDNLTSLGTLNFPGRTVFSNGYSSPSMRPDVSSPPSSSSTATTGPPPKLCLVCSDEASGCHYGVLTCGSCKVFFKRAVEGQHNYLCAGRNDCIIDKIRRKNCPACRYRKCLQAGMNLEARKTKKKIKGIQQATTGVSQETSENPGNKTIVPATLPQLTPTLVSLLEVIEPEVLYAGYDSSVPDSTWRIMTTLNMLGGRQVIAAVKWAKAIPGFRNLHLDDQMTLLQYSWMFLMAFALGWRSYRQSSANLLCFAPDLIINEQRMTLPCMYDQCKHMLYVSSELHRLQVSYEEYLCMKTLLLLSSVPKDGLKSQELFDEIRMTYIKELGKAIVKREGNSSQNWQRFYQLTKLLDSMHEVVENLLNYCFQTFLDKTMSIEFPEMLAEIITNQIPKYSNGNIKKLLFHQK
In short: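 A HeLa cervical cancer line expressing GR and a glucocorticoid response element-driven beta-lactamase gene is treated with compounds for 18 h; LiveBLAzer B/G FRET substrate is then applied and fluorescence read.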

[10] = target: Glucocorticoid receptor (Homo sapiens) (UniProt P04150); assay: qHTS assay to identify small molecule antagonists of the glucocorticoid receptor (GR) signaling pathway (AID 720692; active = well fitted inhibition curve with a large enough effect in the signal ratio in the repeat runs, not every such curve was filed as active; the % refers to the signal ratio; also: potency is read from the fitted curve at half-maximal effect)
In short: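 GRE-bla HeLa line, dex-stimulated (5 nM final). Compound exposure 18 h, 37 C. Beta-lactamase FRET read after 2 h RT substrate.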

Row | SMILES | outcome [1] | outcome [2] | outcome [3] | outcome [4] | outcome [5] | outcome [6] | outcome [7] | outcome [8] | outcome [9] | Potency [10]
1 | CC(Cl)Cl | inactive | inactive | inactive | inactive | inactive | inactive | inactive | inactive | inactive | –
2 | O=NN1CCNCC1 | inactive | inactive | inactive | inactive | inactive | inactive | inactive | inactive | inactive | –
3 | COc1c(C(C)(C)C)cc([N+](=O)[O-])c(C)c1[N+](=O)[O-] | inactive | inactive | inactive | inactive | inactive | inactive | inactive | inactive | inactive | –
4 | COC1=CC(=O)O[C@@H](CCc2ccccc2)C1 | inactive | inactive | inactive | inactive | inactive | inactive | inactive | inactive | inactive | –
5 | CO/N=C(/C(=O)OC)c1ccccc1COc1ccccc1C | inactive | inactive | inactive | inactive | inactive | inactive | inactive | inactive | inactive | –
6 | CC(=O)[C@H]1CC[C@H]2[C@@H]3CC[C@H]4C[C@](C)(O)CC[C@]4(C)[C@H]3CC[C@]12C | inactive | inactive | inactive | inactive | inactive | inactive | inactive | inactive | inactive | –
7 | NCCCNCCCN | inactive | inactive | inactive | inactive | inactive | inactive | inactive | inactive | inactive | –
8 | S=C=NCc1ccccc1 | inactive | inactive | inactive | inactive | inactive | inactive | inactive | inactive | inactive | –
9 | c1cc2ccc3cccc4ccc(c1)c2c34 | inactive | inactive | inactive | inactive | inactive | inactive | inactive | inactive | inactive | –
10 | O=C(O)COc1ccc(Cl)cc1 | inactive | inactive | inactive | inactive | inactive | inactive | inactive | inactive | inactive | inactive
11 | COc1nn(C(=O)NS(=O)(=O)c2ccccc2OC(F)(F)F)c(=O)n1C | inactive | inactive | inactive | inactive | inactive | inactive | inactive | inactive | inactive | inactive
12 | C[C@H]1CNCCc2ccc(Cl)cc21 | inactive | inactive | inactive | inactive | inactive | inactive | inactive | inactive | inactive | inactive
13 | COCC(C)N(C(=O)CCl)c1c(C)csc1C (stereo unspecified) | inactive | inactive | inactive | inactive | inactive | inactive | inactive | inactive | inactive | inactive
14 | OCCCBr | inactive | inactive | inactive | inactive | inactive | inactive | inactive | inactive | inactive | inactive
15 | O=S1(=O)OC(c2cc(Br)c(O)c(Br)c2)(c2cc(Br)c(O)c(Br)c2)c2ccccc21 | inactive | inactive | inactive | inactive | inactive | inactive | inactive | inactive | inactive | inactive
16 | C[N+](C)(C)CCCl | inactive | inactive | inactive | inactive | inactive | inactive | inactive | inactive | inactive | –
17 | O=C(CBr)OCc1ccccc1 | inactive | inactive | inactive | inactive | inactive | inactive | inactive | inactive | inactive | inactive
18 | C=CC(C)=O | inactive | inactive | inactive | inactive | inactive | inactive | inactive | inactive | inactive | –
19 | COP(=S)(OC)Oc1cc(Cl)c(I)cc1Cl | inactive | inactive | inactive | inactive | inactive | inactive | inactive | inactive | inactive | 24.5 µM (active)
20 | C=CC[C@]1(O)CC[C@H]2[C@@H]3CCC4=CC(=O)CCC4=C3C=C[C@@]21C | inactive | inactive | inactive | inactive | inactive | inactive | inactive | inactive | inactive | –
21 | COP(=S)(Oc1cc(Cl)c(Br)cc1Cl)c1ccccc1 (stereo unspecified) | inactive | inactive | inactive | inactive | inactive | inactive | inactive | inactive | inactive | –
22 | CCCCNP(N)(N)=S | inactive | inactive | inactive | inactive | inactive | inactive | inactive | inactive | inactive | –
23 | C=CCOC(C)=O | inactive | inactive | inactive | inactive | inactive | inactive | inactive | inactive | inactive | –
24 | CN(N=O)c1ccc([N+](=O)[O-])cc1 | inactive | inactive | inactive | inactive | inactive | inactive | inactive | inactive | inactive | inactive
25 | CCOP(O)OCC | inactive | inactive | inactive | inactive | inactive | inactive | inactive | inactive | inactive | –
26 | Clc1cc(Cl)c(Cl)c(Cl)c1 | inactive | inactive | inactive | inactive | inactive | inactive | inactive | inactive | inactive | –

Row | SMILES | outcome [1] | outcome [2] | outcome [3] | outcome [4] | outcome [5] | outcome [6] | outcome [7] | outcome [8] | outcome [9] | Potency [10]
27 | CN1C(=O)NC(=O)C(C)(C2=CCCCC2)C1=O (stereo unspecified) | inactive | inactive | inactive | inactive | inactive | inactive | inactive | inactive | inactive | inactive
28 | Oc1ccc(Cl)c(Cl)c1Cl | inactive | inactive | inactive | inactive | inactive | inactive | inactive | inactive | inactive | inactive
29 | C=CCC1([C@H](C)CCC)C(=O)NC(=O)NC1=O | inactive | inactive | inactive | inactive | inactive | inactive | inactive | inactive | inactive | inactive
30 | CC/C(=N\OC/C=C/Cl)C1=C(O)CC(C2CCOCC2)CC1=O (stereo unspecified) | inactive | inactive | inactive | inactive | inactive | inactive | inactive | inactive | inactive | inactive
31 | COC(N)=O | inactive | inactive | inactive | inactive | inactive | inactive | inactive | inactive | inactive | –
32 | CCCCC(O)(Cn1cncn1)c1ccc(Cl)cc1Cl (stereo unspecified) | inactive | inactive | inactive | inactive | inactive | inactive | inactive | inactive | inactive | –
33 | CCCN(CCCl)c1c([N+](=O)[O-])cc(C(F)(F)F)cc1[N+](=O)[O-] | inactive | inactive | inactive | inactive | inactive | inactive | inactive | inactive | inactive | –
34 | N#Cc1cc(I)c(O)c(I)c1 | inactive | inactive | inactive | inactive | inactive | inactive | inactive | inactive | inactive | –
35 | CCOP(=S)(OCC)Oc1nc(Cl)c(Cl)cc1Cl | inactive | inactive | inactive | inactive | inactive | inactive | inactive | inactive | inactive | inactive
36 | CC(=O)CCC(C)=O | inactive | inactive | inactive | inactive | inactive | inactive | inactive | inactive | inactive | –
37 | CC(C)(OO)c1ccccc1 | inactive | inactive | inactive | inactive | inactive | inactive | inactive | inactive | inactive | –
38 | CS/C(C)=N/OC(=O)N(C)SN(C)C(=O)O/N=C(\C)SC | inactive | inactive | inactive | inactive | inactive | inactive | inactive | inactive | inactive | –
39 | O=[Se]=O | inactive | inactive | inactive | inactive | inactive | inactive | inactive | inactive | inactive | –
40 | C[C@@H]1CC[C@H]2[C@@H](C)C(=O)O[C@@H]3O[C@@]4(C)CC[C@@H]1[C@]32OO4 | inactive | inactive | inactive | inactive | inactive | inactive | inactive | inactive | inactive | –
41 | CCCC(=O)Cl | inactive | inactive | inactive | inactive | inactive | inactive | inactive | inactive | inactive | inactive
42 | CCCCOC(=O)c1ccccc1C(=O)OCc1ccccc1 | inactive | inactive | inactive | inactive | inactive | inactive | inactive | inactive | inactive | –
43 | ClCCCCBr | inactive | inactive | inactive | inactive | inactive | inactive | inactive | inactive | inactive | –
44 | BrCC(Br)C1CCC(Br)C(Br)C1 (stereo unspecified) | inactive | inactive | inactive | inactive | inactive | inactive | inactive | inactive | inactive | –
45 | CC1(C)[C@H](C=C(Cl)Cl)[C@@H]1C(=O)O[C@@H](C#N)c1cccc(Oc2ccccc2)c1 | inactive | inactive | inactive | inactive | inactive | inactive | inactive | – | inactive | –
46 | O=C(N[C@H](c1ccccc1)[C@@H]1CN2CCC1CC2)c1c(Cl)ccc(C(F)(F)F)c1Cl | inactive | inactive | inactive | inactive | inactive | inactive | inactive | – | inactive | –
47 | O=S(=O)(O)C(F)(F)C(F)(F)C(F)(F)C(F)(F)F | inactive | inactive | inactive | inactive | inactive | inactive | inactive | – | inactive | inactive
48 | Cn1sc(Cl)cc1=O | inactive | inactive | inactive | inactive | inactive | inactive | inactive | – | inactive | –
49 | CC(C)(CCl)C(=O)Cl | inactive | inactive | inactive | inactive | inactive | inactive | inactive | inactive | inactive | inactive
50 | Cl/C=C\Cl | inactive | inactive | inactive | inactive | inactive | inactive | inactive | inactive | – | inactive
51 | CC(C)N(C(=O)COc1nnc(C(F)(F)F)s1)c1ccc(F)cc1 | inactive | inactive | inactive | inactive | inactive | inactive | inactive | inactive | inactive | 49 µM (active)
52 | O=C1c2ccccc2C(=O)C1C(=O)C(c1ccccc1)c1ccccc1 | inactive | inactive | inactive | inactive | inactive | inactive | inactive | – | – | 21.3 µM (active)

— PubChem BioAssay (Tox21)
